About 8,600 (12%) of roughly 69,000 compounds showed an effect of 50% or more. This is one part of a sample in which strong results are shown more often than they occur.
test system: Plasmodium berghei; experiment: Screen against P. berghei liver stage (PbLuc), transformed with Luciferase, at 10uM; assay type: functional, HepG2; conditions: tested at 10 uM

Row | SMILES | INHIBITION [%]
1 | CCc1cc(N2CCC(NCCc3ccc(C)o3)CC2)nc(C)n1 | 21.3
2 | O=C1CCC2(CCCO2)CCN1Cc1noc(C2CCCC2)n1 (centres undefined) | 26.7
3 | CC(C)(C#N)C(=O)Nc1nccn1Cc1ccc(Br)cc1 | 60.1
4 | FC(F)(F)c1ccnc(N2CCCCCC2)c1 | -6.52
5 | CCC(O)CN1CCN(C(=O)c2cccc(CC#N)c2)CC1 (centres undefined) | -12.2
6 | CCCN(CCc1ccccn1)C(=O)Cn1cc(C)cn1 | 78.8
7 | CCSc1ncc(CN2CCN(c3nc(C)cnc3C)CC2)cn1 | -50.8
8 | CCSc1cc(C(=O)NCC(C)(C)N(C)C)ccn1 | 15.7
9 | CCN(C(=O)CCCOc1ccccc1F)c1ccncc1 | -26.8
10 | COc1ccc(Oc2ncccc2F)cc1CN1CCCC1 | 74.8
11 | O=C(c1cccnc1)N1CCC(c2nc(O)cc(-c3ccncc3)n2)C1 (centres undefined) | 1.5
12 | FC(F)(F)CCc1ccnc(N2CCN(Cc3ccncc3)CC2)n1 | -0.178
13 | Cc1ccc(C)c(S(=O)(=O)NC(=O)c2ccc(C)[nH]c2=O)c1 | 52.3
14 | CN(CC(=O)Nc1ccncc1)CC1CCCN1c1cccnn1 (centres undefined) | 41.4
15 | CCCn1cc(C(=O)NCC(=O)NC2CC2)c(C)n1 | 60.3
16 | COCCN1CCc2cc(C(=O)O)c(-c3ccoc3)nc2CC1 | 42.7
17 | c1ccc(CN2CCC3(CC2)CCN(Cc2cccs2)C3)nc1 | -4.27
18 | CCn1ccnc1CN1CCN(CCOc2ccccc2C#N)CC1 | 14.1
19 | Cn1cc(CN(Cc2ccccc2)CC(O)c2cccs2)cn1 (centres undefined) | -58.4
20 | COc1ccc2nnc(CCCC(=O)NCc3ccccc3F)n2n1 | -6.09
21 | Cn1c2c(ccc1=O)CC(NS(C)(=O)=O)CC2 (centres undefined) | 45.5
22 | O=C(C[C@@H]1COC[C@H]2CN(C3CCC3)C[C@@H]12)NCc1cccnc1 | 27.5

Row | SMILES | INHIBITION [%]
23 | O=C(Cn1nnc(-c2ccc(F)cc2)n1)N1CCOCC(O)C1 (centres undefined) | 38.6
24 | COCCCNCc1cc(O)c2cc(C)cc(C)c2n1 | 51.2
25 | Cc1nc2cc(-c3nccn3C)nn2c(N2CCCC(O)C2)c1C (centres undefined) | 6.335
26 | CN1CCC(c2cnc(NCc3nccn3C)cn2)CC1 | 33.2
27 | CC(C)C(=O)N1CCC(n2nc(-c3ccco3)ccc2=O)CC1 | 61.7
28 | O=c1c2sccc2nc2n1CCN(Cc1ccc(F)c(F)c1)CC2 | 31.6
29 | Cn1ncc(C(=O)O)c1C(=O)Nc1nc2ccc(Br)cc2s1 | 6.27
30 | NC(=O)CN(C(=O)c1cccc(C(F)(F)F)c1)C1CCCC1 | -52.4
31 | CCOCCN1CCN(CCCS(C)(=O)=O)CC1C (centres undefined) | -52.5
32 | COc1ccc(C(C)NCCc2ccc(NC(C)=O)cc2)c(OC)c1 (centres undefined) | 1.56
33 | Cc1csc(N2CCN(Cc3cscn3)CC2C)n1 (centres undefined) | 45.9
34 | Fc1cccc(CN2CCC(c3noc(-c4ccccn4)n3)CC2)c1F | -6.73
35 | CNC(=O)Cc1coc(-c2ccc(F)cc2)n1 | 48.1
36 | CC1CCN(c2cncc(CCC3CCCN3)n2)CC1 (centres undefined) | 35.8
37 | COCC(=O)NC1CC2(CCN(CC3CC3)CC2)Oc2ccccc21 (centres undefined) | -2.35
38 | Cc1ccc(N2CC[C@@H]3[C@@H]2CCN3C(=O)c2cscn2)nn1 | 18.5
39 | Cc1nc2cc(C3CCN(Cc4cccc(F)c4F)C3)nn2c(O)c1C.O=C(O)CC(O)(CC(=O)O)C(=O)O (centres undefined) | 90.4
40 | O=c1ccc2c(n1Cc1cccnc1)CCC(NCc1cccnc1)C2 (centres undefined) | -2.03
41 | O=C(CO)N1CCC(c2ccnc(Nc3cc(C(F)(F)F)ccn3)n2)C1 (centres undefined) | 20.2
42 | CN(C)C(=O)N1CCC2(CC(=O)N(c3ccc4c(c3)OCO4)C2)C1 (centres undefined) | -4.02
43 | COc1ccc(C2=CCN(C(=O)CN(C)CC(N)=O)CC2)cc1 | 10.8
44 | N#Cc1ccc(CN(CC(N)=O)C2CCCC2)c(Br)c1 | 90.2

Row | SMILES | INHIBITION [%]
45 | CNC(=O)[C@@]12CCO[C@@H]1CCN(Cc1cccc(C)c1)C2 | 38.1
46 | O=C(CCCOCc1ccccc1)N1CCCC(n2cncn2)C1 (centres undefined) | 21.6
47 | Nc1nc(C2CCN(C(=O)c3cnco3)CC2)cs1 | 18.9
48 | O=c1cc(CN2CCCC(CCc3c(F)cccc3F)C2)[nH]c(=O)[nH]1 (centres undefined) | 58.5
49 | CCCc1nc(NC2(COC)CCCC2)c2cnn(C)c2n1 | 22.6
50 | c1ccc(OCCNC2=NCCCN2)cc1 | 77.9
51 | CC(=O)N1CCN(C(=O)CN(C)c2ccc(Cl)cn2)CC1 | 25
52 | CN1CC2(CCN(C(=O)c3cc(-n4cccn4)ccc3Cl)CC2)OC1=O | 14.5
53 | Cc1c(C(C)NC(=O)C2CCCC2)cnn1C (centres undefined) | -8.87
54 | Cc1ccc(-c2nnn(CCN3C(=O)CCC3=O)n2)cc1 | -47.1
55 | CNC(=O)[C@H]1C[C@H]2CN(C(=O)Nc3ccccc3)C[C@@H]1O2 | -26.5
56 | O=C(CCCNc1ncccn1)N1CCCC(n2ccnc2)C1 (centres undefined) | -17.6
57 | CCN1C[C@@H]2CN(S(=O)(=O)c3cccs3)C[C@@H]2C1=O | -24.5
58 | CSc1ncc(C(=O)N(C)C(C)Cc2ccccn2)cn1 (centres undefined) | -1.16
59 | Cc1cc(C)cc(N(C)S(=O)(=O)c2cc(C(=O)O)cs2)c1 | 34.7
60 | O=C(O)c1cccnc1CN1CCCCC1CCc1cccs1 (centres undefined) | 5.78
61 | CN1CCc2c(sc3c2C(=O)NC(C=Cc2ccccc2)N3)C1 (centres undefined) | -45.3
62 | CS(=O)(=O)N1C[C@H]2CC[C@@H](C1)N(C(=O)Cn1nc3ccccc3n1)C2 | 21.7
63 | COCCO[C@@H]1CCN(C(=O)c2ccc[nH]2)[C@H]1Cc1cnn(C)c1 | 33.4
64 | OCCNc1nccc(-c2cn3nccc3nc2C2CCCCC2)n1 | 39.7
65 | CC1(CO)COC(Cc2ccc(Cl)cc2)=N1 (centres undefined) | 0.29
66 | Cc1nonc1CN(C)Cc1cnn(-c2ccc(F)cc2)c1 | -23.4

Row | SMILES | INHIBITION [%]
67 | Cc1nn(C)c(C)c1C1CCCN1C(=O)c1ccc(N(C)C)nn1 (centres undefined) | -71.1
68 | CCN(CC)C(=O)Nc1cccc(Oc2ccccn2)c1 | 20
69 | O=C(c1ccncc1)N1CC[C@@H]2[C@@H](CC1)OCCN2c1cccnc1 | 12.1
70 | COCC(=O)Nc1nccn1Cc1ccc(Br)cc1 | 84.2
71 | Cc1cccc(N2CCC(NCc3cnc(C4CCC4)s3)CC2)n1 | 36.5
72 | Cc1ccc(C(=O)NCCSCc2cccs2)cn1 | 8.75
73 | Cc1cc(C)c(S(N)(=O)=O)cc1C(=O)NCCN1CCCCC1 | 42.1
74 | CNC(=O)Nc1cc(-c2ccccc2C)nn1CCO | -60
75 | O=S(=O)(c1ccc2c(c1)OCCO2)N1CCc2ccccc2C1 | 57.6
76 | O=C(Cc1ccncc1)N1C[C@H]2CC[C@@H](C1)N(Cc1ccccc1)C2=O | 63.7
77 | N#CC1(C(=O)N2C[C@H](Nc3ccnc(N)n3)[C@@H](C3CC3)C2)CCOCC1 | 26.9
78 | Cc1cnc(N2CC3(CCN(C(=O)c4cccnc4)C3)C2)nc1 | 22.2
79 | COCCCNC(=O)NCc1cccn1Cc1ccccc1C | 60.7
80 | CCC[C@H]1CN(S(=O)(=O)c2cc(C)ccc2C)C[C@@H]1N | 57.2
81 | OCC1(Cc2ccc(Cl)cc2)CCN(Cc2cccnc2)CC1 | 92
82 | CCS(=O)(=O)CCNCc1cc(O)c2cc(C)cc(C)c2n1 | 45.8
83 | CCc1ccc(C(=O)N2CC[C@](C)(O)C(C)(C)C2)[nH]1 | -10.6
84 | O=C(Nc1ccccc1)c1nn(C2CCS(=O)(=O)C2)c2c1CCCC2 (centres undefined) | 66.3
85 | CC(NCCn1cccn1)c1ccccc1F (centres undefined) | 27.9
86 | O[C@@H]1CC(CNCc2cccc(Cl)c2)(COc2cnccn2)C[C@@H]1O (some centres undefined) | -4.26
87 | O=C(c1cncc(NCC2COc3ccccc3C2)n1)N1CCCCC1 (centres undefined) | 0.348
88 | COc1c(C(=O)N2CCNC(=O)C2)cnc2c1c(C)nn2C | -25.1

Row | SMILES | INHIBITION [%]
89 | CCN1CCC2(CC1)OCCN2C(=O)c1ccc(OC)c(Cl)c1 | 45
90 | O=C(CN1CC(c2ccccc2)CC1=O)NCc1cc2n(n1)CCNC2 (centres undefined) | 17.3
91 | CCc1nnc2n1CCN(C(=O)c1ccc(-c3ccco3)[nH]c1=O)C2 | -19.6
92 | O=C(O)c1ncccc1OCC(F)(F)F | 59.1
93 | Nc1cc2c(nn1)CCN(C(=O)Cc1ccc3c(c1)CCO3)C2 | 5.42
94 | CC(=O)NC1CCCN(Cc2csc(-c3ncccn3)n2)C1 (centres undefined) | 35.4
95 | Cc1ccnn1CC(=O)N(C)Cc1cnn(-c2ccccc2)c1 | 50.8
96 | CN(C)C(=O)C1CN(Cc2cccs2)CCN(S(C)(=O)=O)C1 (centres undefined) | 32.8
97 | CN(C)C(=O)c1coc(COc2ccccc2)n1 | 19.4
98 | Cc1nc(CN2CCC(c3ccnn3CCO)CC2)oc1C | -12.2
99 | COCCn1c2c(ccc1=O)CC(NS(C)(=O)=O)CC2 (centres undefined) | 58.6
100 | CC(=O)N1CCC2(CC1)CCN(S(=O)(=O)c1ccccc1)C2 | -18.4
101 | COCC(=O)N1CCC2(CC1)CCN(Cc1ccccn1)C2=O | 42.1
102 | Cc1ccc(-c2ncc(C(=O)NCCNC(=O)C3CC3)s2)c(C)c1 | -91.8
103 | Cc1noc(C)c1C(=O)N1CCC(n2cccn2)CC1 | 19.4
104 | CSc1ccc(C(=O)N2CC(=O)N(CC(C)(C)C)CC(O)C2)cc1 (centres undefined) | 37.4
105 | O=S1(=O)NC(c2ccnc(N3CCCCC3)n2)=Nc2ccccc21 | 25.8
106 | COCCNc1ncc(-c2cccc(OC)c2)c(-c2nccn2C)n1 | 3.48
107 | COCC(=O)N1CCCN(Cc2cc(O)c3ccccc3n2)CC1 | 32.1
108 | CS(=O)(=O)N1CCO[C@@H]2CN(Cc3ccc(F)cc3)C[C@@H]2C1 | 61.9
109 | Cc1nc(C)c(C)c(N2CCC(O)(c3ccc(F)cc3)CC2)n1 | 25.5

Reference: ChEMBL document CHEMBL4513216, “Probing the Open Global Health Chemical Diversity Library for Multistage-Active Starting Points for Next-Generation Antimalarials” (ACS Infect Dis, 2020)
